Compound activity as filed in PubChem BioAssay.
This is a sample that favours compounds with a hit; in the whole collection about 21% have one here.
TDP1 cell noCPT = qHTS for Inhibitors of human tyrosyl-DNA phosphodiesterase 1 (TDP1): qHTS in cells in absence of CPT; DT40 Tdp1-/- hTDP1 cells, no CPT, ATP luminescence, 48 h; Potency, µM (doses to about 46.2 µM), hits mostly inhibitors; actives 15% (n = 420,000); also: nearly all actives have a fitted effect of over 55% in size
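Seeded 400 DT40-hTDP1 cells/well (vehicle DMSO, no 20 nM CPT); pinned compounds; ≥48 hr at 37 °C; CellTiter-Glo luminescence as viability measure.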
TDP1 cell CPT = growth inhibition of DT40 Tdp1-/-;hTDP1 cells with camptothecin (screen for TDP1 inhibitors). chicken DT40 Tdp1-/-;hTDP1 cells + 20 nM CPT, ATP luminescence, 48 h. Potency, µM (top dose mostly 46.2 µM), actives largely listed as inhibitors. actives 12% (n = 420,000). AID 686979; also: nearly all actives have a fitted effect of over 55% in size
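Chicken DT40 Tdp1-/- cells stably complemented with human TDP1 were seeded at 400 cells/well in medium containing 20 nM camptothecin, exposed to pin-transferred compounds, and grown at 37 °C for at least 48 hr. Viability was read as ATP luminescence.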
VP16 counter = inhibits Gal4-VP16 luciferase reporter, ROR gamma counter-screen. Drosophila S2 Gal4-VP16 UAS-luciferase, luminescence, 20 h. Potency, µM (highest dose often 53.6 µM), usual class: inhibitors. actives 3.5% (n = 310,000);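 also: Gal4-VP16 expression switched on by copper sulfate through the metallothionein promoter; nearly all actives have a fitted effect of over 50% in size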
RORgamma inh = blocks mouse ROR gamma transcriptional activity | Drosophila S2 Gal4-RORgamma UAS-luciferase reporter, 20 h | Potency, µM (top dose mostly 53.6 µM), most hits filed as inhibitors | actives 5.4% (n = 310,000) | AID 2551; also: nearly all actives have a fitted effect of over 60% in size
Target sequence (P51450 whole entry, looked up, the tested form may be a part): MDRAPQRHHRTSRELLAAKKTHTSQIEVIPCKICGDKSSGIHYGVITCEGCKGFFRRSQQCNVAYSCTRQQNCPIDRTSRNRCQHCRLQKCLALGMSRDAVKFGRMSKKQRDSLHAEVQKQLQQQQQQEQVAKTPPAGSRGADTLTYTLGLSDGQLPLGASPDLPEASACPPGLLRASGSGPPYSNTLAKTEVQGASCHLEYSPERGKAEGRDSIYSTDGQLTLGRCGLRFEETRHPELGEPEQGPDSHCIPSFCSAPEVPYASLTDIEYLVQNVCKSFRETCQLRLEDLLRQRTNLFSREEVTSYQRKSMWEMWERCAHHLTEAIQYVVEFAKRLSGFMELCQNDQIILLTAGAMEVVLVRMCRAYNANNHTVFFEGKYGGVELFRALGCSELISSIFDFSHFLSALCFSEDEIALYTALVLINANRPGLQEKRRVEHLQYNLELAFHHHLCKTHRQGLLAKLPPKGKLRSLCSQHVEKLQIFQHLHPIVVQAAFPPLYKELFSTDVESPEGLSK
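Using a luciferase readout, inhibitors were identified by reduced reporter activity in Drosophila cells coexpressing a copper-inducible Gal4–ROR gamma fusion and UAS-driven Photinus luciferase, incubated 20 hr after 700 uM copper sulfate.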
IL-1B inflam inh = inflammasome signaling inhibition, IL-1 beta readout. AID 743279. actives 4.7% (n = 360,000). activity change, % at 57.5 µM. THP-1 LPS/ATP IL-1B secretion, AlphaLISA, 16 h; active compounds read low; in the data active = activity change below about -50%; inconclusive = mostly about -30% to -49%
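Secreted IL-1B measured by AlphaLISA bead assay after 16 h compound exposure of THP-1 cells; compounds (final up to 57.5 uM) added 1 h before LPS (250 ng/mL) and ATP (1.25 mM) stimulation; lower signal means less secretion.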
ELG1 repair inh = ELG1-dependent DNA repair inhibition. HEK293T ELG1-luciferase reporter, luminescence, 16 h; DNA damage induced by 5-fluorouridine. Potency, µM (doses to about 46.1 µM), actives largely listed as inhibitors. actives 2.3% (n = 330,000). AID 504467; also: nearly all actives have a fitted effect of over 55% in size
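Step one: seed 2,000 cells per well. Step two: pin-transfer compound or DMSO alongside 5-fluorouridine. Step three: incubate 16 hr, 37 °C, 5% CO2. Step four: add ONE-Glo, wait 30 min, read luminescence.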
Numbers stand for hits; 0 = inactive; ? = inconclusive; - = no result given; [ ] = another dose, or the depositor's remark. Unless noted, calls follow the shape of the dose curve; as a rule, active = well fitted curve in the direction sought with a large enough effect; inconclusive = small, poorly fitted or top-dose-only effect, or another doubt; inactive = no such curve, though single readings can be large; an effect the other way counts as inactive or inconclusive.

SMILES	TDP1 cell noCPT	TDP1 cell CPT	VP16 counter	RORgamma inh	IL-1B inflam inh	ELG1 repair inh
COc1ccc(N2C(=O)N(Cc3ccc(C)cc3)c3ccccc3S2(=O)=O)cc1	?	?	0	0	0	?
Cc1ccc(S(=O)(=O)N2CCN(C(=O)COC(=O)CCOc3ccc(C(C)(C)C)cc3)CC2)cc1	10µM	12µM	-	-	0	0
CCOCCCn1c(=N)c(C(=O)NC(C)c2ccccc2)cc2c(=O)n3cccc(C)c3nc21 (stereo unspecified)	16.4µM	16.4µM	-	-	-	-
O=C(OCc1ccccc1)N1CCC2CC1c1c(-c3ccc(C(F)(F)F)cc3)cccc12 (stereo unspecified)	?	16µM	-	-	0	-
O=C(/C=C/c1ccccc1)Nc1nc2n(n1)C(c1ccc(F)cc1)C=C(c1ccccc1)N2 (stereo unspecified)	8.2µM	7.3µM	-	-	-	-
COc1cccc(CN(C)CC(=O)NCc2ccc(F)cc2)c1OC	0	0	0	0	0	?
CCN(C(=O)c1cn(-c2ccc(OC)cc2)c(=O)c2ccccc12)c1cccc(Cl)c1	16.4µM	16.4µM	-	-	-	-
CCOc1ccccc1C(=O)Nc1cccc(-c2ccc3nncn3n2)c1	23µM	23µM	0[10 µM]	0	0	0
CCC(C)NC(=O)CCCN1C(=O)CCn2nc(-c3cccn3C)cc21 (stereo unspecified)	0	0	-	-	-	-
O=C(Nc1ccc2oc(-c3ccncc3)nc2c1)c1ccccc1F	0	0	0	0	0	0
O=C(COc1ccc(Cl)cc1Br)Nc1nnc(C2CC2)s1	0	0	-	-	0	?
CCC(CO)Oc1cc(NC(=O)c2ccccc2F)c2ncn(C(C)C)c2c1 (stereo unspecified)	?	?	-	-	?	5.17µM
O=C(Oc1cccc2cccnc12)c1cccc(-n2cnnn2)c1	18µM	?	0	0	0	?
O=C(c1ccccc1)c1ccccc1N1C(=O)C=CC1=O	1.6µM	0.73µM	7.1µM	5µM	-98	?
CCCCCCCc1c(C#N)c(N)[nH]c(=S)c1C#N	0	?	0	8.9µM	0	?
CN(C)c1ccc(-c2nc(-n3ccnc3)c3ccccc3n2)cc1	18.4µM	13µM	?	?	-	-
O=C(CCc1ccccc1)N1N=C(c2ccncc2)CC1(O)C(F)(F)F (stereo unspecified)	?	?	0	0	0	0
COc1cc(NC(=O)c2ccccc2)c(OC)cc1NC(=O)CN1CCCCC1	20µM	?	0	0	?	?
Cc1ccc2nc(/C(C#N)=C\c3cc(O)ccc3[N+](=O)[O-])[nH]c2c1	0	0	0	0	0	0
CCOC(=O)c1c(NC(=O)Cc2ccccc2)sc2c1CCN(CC)C2	?	?	0	0	?	?
Cc1ccc(-n2ncc(C(=O)NCCN3CCCC3)c2C2CCN(C(=O)OC(C)(C)C)CC2)cc1C	?	16.4µM	-	-	-	-
CN(C)c1cccc(NC(=O)C2Cc3c(-c4ccccc4Oc4ccccc4)ccnc3O2)c1 (stereo unspecified)	?	?	-	-	0	-
COc1ccc(CNC(=O)CNC(C)c2ccc(F)cc2)cc1 (stereo unspecified)	0	0	0	0	?	0
NC(=S)N/N=C/c1ccccc1O	?	?	6.3µM	3.5µM	0	0
CCOc1ccc2nc(N3CCC(C(=O)NC4CCCCC4)CC3)sc2c1	?	?	0	0	0	0
SMILES	TDP1 cell noCPT	TDP1 cell CPT	VP16 counter	RORgamma inh	IL-1B inflam inh	ELG1 repair inh
CCOC(=O)N1CCN(C(=O)COc2ccccc2[N+](=O)[O-])CC1	0	0	0	0	0	0
COc1ccc(/C=C/C(=O)Nc2ccc(Cl)cc2Cl)cc1	0	0	-	-	-	-
Nc1nc(N)c(N)c(=O)[nH]1	0	?	-	-	-	-
COc1ccc(C(=O)Nc2ccc(C(=O)N3CCOCC3)cc2)cc1OC	0	0	0	0	0	?
CCCCc1nc2cc(C(=O)N3CCCC(COC)C3)ccc2o1 (stereo unspecified)	?	?	0	0	0	?
Cc1cc(C(=O)COC(=O)c2ccc(NC(=O)CC#N)cc2)c(C)n1CC(F)(F)F	0	0	-	-	0	-
Cc1c(C)[n+](=O)c(-c2cccs2)c(C)n1[O-]	0	0	0	0	0	0
Cc1nc(=S)n(-c2ccccc2)[nH]1	0	0	?	?	0	0
CCCCCC1=CCC/C1=N\NC(=O)c1ccc2c(c1)OCO2	?	0	0	?	0	0
O=C(Cc1ccccc1)N/N=C/c1ccc[nH]1	0	0	0	13µM	0	0
NNC(=O)c1oc2nc(-c3ccco3)cc(-c3ccco3)c2c1N	?	?	0	0	-53.3	?
CSc1nsc(SC)c1C(=O)Nc1ccc(C(C)(C)C)cc1	?	?	?	0	0	18µM
N#CCCN(C(=O)c1ccco1)c1ccccc1	0	0	0	1.4µM	0	0
COc1ccc(C(=O)Nc2ccc(N3CCN(C(=O)C(C)C)CC3)cc2)cc1[N+](=O)[O-]	12µM	?	0	0	0	0
CSc1cccc(NC(=O)C2CCN(S(=O)(=O)c3ccc4c(c3)CCCN4C(=O)C3CCC3)CC2)c1	12µM	?	-	-	-	-
CC(OC(=O)c1cccc(-n2cnnn2)c1)C(=O)NC1(C#N)CCCCC1 (stereo unspecified)	0	0	-	-	0	0
C=CC[C@H]1C(C(=O)OCC)=CC[C@@H](c2ccccc2)N1S(=O)(=O)c1ccc(C)cc1	?	?	-	-	0	-
COc1ccc(-n2nc3c(c2NC(=O)CCl)CSC3)cc1	2.31µM	2.59µM	?	0	-106.9	?
Cc1ccc(/C=C/C(=O)NC(=S)N2CCN(C)CC2)cc1	0	0	13µM	14µM	0	?
Cc1c(C)n(CCCN(C)C)c2ncnc(NCc3ccccc3)c12	0	0	0	0	?	0
